Source: PubChem BioAssay AID1117319 (Southern Research Institute, 2015)
Where “and” joins values, the source holds several entries; their conditions need not be identical. Equal entries are not always repeated. In all, about 260,000 compounds went through this assay and about 1,500 (0.58%) were called active. Another 5% or so got no clear call; they are omitted.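 How the source made its calls: active means inhibition above a set limit at one or more doses, reproduced on every date tested; inconclusive means results disagree between test dates, or hit never tested in dose response; inactive means the rest.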 Not all results are given here. Entries with a potency or affinity are not part of this list.

molecular target: Virion infectivity factor (Human immunodeficiency virus type 1 group M subtype B (isolate BH10)) + Virion infectivity factor (Human immunodeficiency virus type 1 group M subtype B (isolate BRU/LAI)) + Virion infectivity factor (Human immunodeficiency virus type 1 group M subtype B (isolate PCV12)) + Virion infectivity factor (Human immunodeficiency virus type 1 group M subtype B (isolate HXB2)) + DNA dC->dU-editing enzyme APOBEC-3G (Homo sapiens) (UniProt P69720+P69721+P69722+P69723+Q9HC16); assay: inhibitors of Vif binding to APOBEC3G peptide, primary screen, biochemical, TR-FRET, GST-Vif 1-94, biotin-A3G peptide, dose response retest (AID 1117319); details: hits give high values;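 further: Vif residues 1-94 fused to GST binding biotinylated APOBEC3G peptide 110-148; 0% = full assay without inhibitor and 100% = GST in place of GST-Vif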

inhibition, inactive:
CCOC(=O)c1ccc(NCc2ccncc2)cc1 -1.73%
COC(CN1CCc2c(C)nc3c(C#N)cnn3c21)OC 1.49%
CN(C)S(=O)(=O)c1cc(NC(=O)[C@H](Cc2ccccc2)N2C(=O)c3ccccc3C2=O)ccc1Cl 15.5%
NC(=O)c1sc2nc(-c3ccco3)ccc2c1N 25.6%
Nc1c(C(=O)Nc2ccc(Br)cc2)sc2nc(-c3ccco3)ccc12 4.88%
N#Cc1ccc(CSc2nnc(-c3ccccc3)n2Cc2ccco2)cc1 3.24%
Cc1ccc(-c2nnc(SCc3ccc(C#N)cc3)n2Cc2ccco2)cc1 21.2%
COc1cccc(C(=O)OC(C)CN2CCCC2)c1 (configuration not stated) 2.26%
COc1ccc(CCC(=O)N2CCN(S(=O)(=O)c3ccc4ccccc4c3)CC2)cc1 -2.65%
O=C1c2ccccc2C(O)(c2ccccc2)N1C1CC1 (configuration not stated) 18.6%
COc1cc(C(=O)OCCN2CCOCC2)ccc1O 6.52%
COc1cc(C(=O)OCCCN2CCOCC2)ccc1O 5.32%
CCNc1nc(SC(C)C(=O)OC)nc(N2CCOCC2)n1 (configuration not stated) 2.4%
COc1ccc(N2CS(=O)(=O)/C(=C/N(C)C)C2=O)cc1 9.06%
COCCCNC(=S)Nc1ccc2nc3n(c(=O)c2c1)CCCCC3 -4.36%
CCn1c(O)c(C=NC2CCCC2)sc1=S 5.46%
Oc1ccc(C=NC2CCCCC2)c(O)c1 21.7%
CCOC(=O)N1CCC(N2CC34C=CC(O3)C(C(=O)Nc3ccc(F)cc3)C4C2=O)CC1 (configuration not stated) 5.89%
Cc1ccc(N2C(=O)Nc3cc(Cl)c(Cl)cc3N2O)cc1Cl 4.32%
CCN1CCN(CC(=O)Nc2cc(S(=O)(=O)N3CCCCC3)ccc2Cl)CC1 -1.15%
CC(C)(C)n1nnnc1C(c1ccc2ncccc2c1)N1CCC(O)CC1 (configuration not stated) -3.23%
CN(C)N1C(N)=C(C#N)C(c2cccc([N+](=O)[O-])c2)C2=C1CC(C)(C)CC2=O (configuration not stated) -5.57%
COc1ccc(C)c2sc(N(CCCN(C)C)C(=O)c3ccc(S(=O)(=O)N(C)C)cc3)nc12 -2.34%
CCn1c2ccccc2c2cc(NC(=O)c3ccc(C)c([N+](=O)[O-])c3)ccc21 8.31%
CCn1c2ccccc2c2cc(NC(=O)c3cccc([N+](=O)[O-])c3C)ccc21 -6.86%
C=CCCCN(Cc1ccccc1)S(=O)(=O)c1ccccc1Br -1.22%
COc1ccc(C(=O)COC(=O)c2cccc(-n3cnnn3)c2)c(OC)c1 3.56%
COC(=O)c1cccc(-n2cnnn2)c1 22.2%
CCOC(=O)c1cc(-c2ccc(OC)cc2F)nc2c1c(C)nn2CCC#N 15.4%
CC1=C(C(=O)OCc2ccccc2)C(c2cccs2)N2C(=O)CCSC2=N1 (configuration not stated) -5.63%
CCOC(=O)CCn1cnc2ccc([N+](=O)[O-])cc2c1=O 10.2%
Cc1ccc(-c2ccc(=O)n(CCC(=O)N3CCN(c4cccc(C)c4)C(C)C3)n2)cc1 (configuration not stated) 1.97%
CCOC(CNC(=O)c1cccc([N+](=O)[O-])c1)OCC 8.25%
O=C1CC(Sc2ncccc2C(=O)O)C(=O)N1 (configuration not stated) 5.46%
Cc1cccc2c1NC(=O)C2(O)N1CCCC(C)C1 (configuration not stated) 7.4%
C/C(=N\Oc1cccc(F)n1)c1ccc(Cl)cc1Cl -2.41%
CC(C)c1ccc(S(=O)(=O)N2CCN(CC(=O)c3ccc(O)c(O)c3)CC2)cc1 24.8%
O=C(CN1CCN(S(=O)(=O)c2ccc(Br)cc2)CC1)c1ccc(O)c(O)c1 23.1%
COc1cc(/C=C2\CC(C(C)(C)C)C/C(=C\c3cc(OC)c(OC)c(OC)c3)C2=O)cc(OC)c1OC (configuration not stated) 2.75%
CC1C/C(=C/c2ccccn2)C(=O)/C(=C/c2ccccn2)C1 (configuration not stated) 19.4%
CC1C/C(=C/c2ccncc2)C(=O)/C(=C/c2ccncc2)C1 (configuration not stated) 25.8%
CC(C)(C)C1C/C(=C/c2ccccn2)C(=O)/C(=C/c2ccccn2)C1 (configuration not stated) 2.61%
CCC1C/C(=C\c2cccnc2)C(=O)/C(=C/c2cccnc2)C1 (configuration not stated) 9.28%
CC12CCCC(=O)C1CCC(=Cc1ccco1)C2=O (configuration not stated) 2.03%
CCC(NC(=O)NNC(N)=S)(C(F)(F)F)C(F)(F)F 2.24%
CCOc1ccccc1N1CCN(C(=O)c2ccc(-c3ccc(OC(C)=O)cc3)cc2)CC1 -6.48%
Cc1cc(C)c(C(=O)CSc2nnc(C)s2)c(C)c1 -3.21%
CCOC(=O)C1C(=O)CC(C)(O)C(C(=O)OCC)C1c1cccc(OC(F)(F)C(F)F)c1 (configuration not stated) 1.49%
Cc1cccc(OCc2nc(C#N)c(NCc3ccc4c(c3)OCO4)o2)c1 2.3%
C[C@H](NC(=O)c1ccco1)C(=O)OCC(=O)N1CC(=O)Nc2ccccc21 1.38%
COc1ccccc1NC(=O)CN(c1ccccc1F)S(C)(=O)=O 2.7%
Cc1ccc(S(=O)(=O)Nc2cccc(C(=O)N3CCN(c4ccccc4O)CC3)c2)cc1F -3.67%
COc1ncnc2c1ncn2CCCN(C)CCc1ccccn1 3.23%
Nc1nc(N)c2c(n1)CN(Cc1ccc(Cl)cc1)C2 -2.69%
Cc1ccc(C(=O)N/N=C\c2ccc(-c3ccc(Cl)cc3)o2)cn1 23.4%
Cc1cccc(C(=O)N/N=C/c2cc(Br)c(Br)o2)c1 0.73%
COC(=O)COc1ccc(S(=O)(=O)Nc2ccc3c(c2)OCCO3)cc1Cl -0.68%
COc1cccc(CNC(=O)CCS(=O)(=O)c2cccs2)c1 -7.15%
COc1cccc(CNC(=O)CCCNS(=O)(=O)c2cccs2)c1 22.8%
CC1(C)CC(=O)c2cc(OCC(=O)NCCCN3CCN(c4ccc(F)cc4)CC3)ccc2O1 -7.66% and 5.99%
O=C(O)CN1C(=O)CNC1=O -0.07%
CC(=O)Nc1ccc(S(=O)(=O)NCC(=O)OCC(=O)NCc2ccco2)cc1 7.01%
CCOC(=O)C1CCCN(C(=O)COC(=O)c2cc(=O)c3ccccc3o2)C1 (configuration not stated) 29.1%
CC(C)n1cc(CN2CCCC(CNS(=O)(=O)c3cccc4cccnc34)C2)cn1 (configuration not stated) 10.9%
Cc1cc(/C=C2\SC(=S)NC2=O)c(C)n1-c1ccc(O)cc1 71.3%
Cc1cc(/C=C2\SC(=S)NC2=O)c(C)n1C1CC1 30.7%
Cc1cc(/C=C2\SC(N)=NC2=O)c(C)n1-c1ccccc1 19.3%
COC(=O)c1cccc(-n2c(C)cc(/C=C3\SC(=O)NC3=O)c2C)c1 3.07%
Cc1nn(C)cc1/C=C1\SC(=S)NC1=O -1.22%
Cc1ccc(-n2c(C)cc(/C=C3\SC(=O)NC3=O)c2C)cc1 -6.8%
COc1cccc(CNC(=O)Cn2ncc3c(=O)oc4ccccc4c32)c1 -6.25%
Cc1cccc(-n2ccc(=O)c(C(=O)O)n2)c1 -11%
O=C(Nc1ccc(Cl)c(S(=O)(=O)N2CCOCC2)c1)c1ccccn1 -0.06%
O=C(O)CCCN1C(=O)C2C3CCC(C3)C2C1=O (configuration not stated) 6.83%
Cc1cccc(C)c1-n1c(C)cc(/C=N\Nc2ccc([N+](=O)[O-])cn2)c1C 10.6%
Cc1cc(/C=N/Nc2ccc([N+](=O)[O-])cn2)c(C)n1-c1ccccc1 6.45%
Cc1ccccc1-n1c(C)cc(/C=N/Nc2ccc([N+](=O)[O-])cn2)c1C 6.93%
Cc1ccc(-n2c(C)cc(/C=N/Nc3ccc([N+](=O)[O-])cn3)c2C)cc1 12.6%
Cn1ncc(Cl)c1C(=O)NC(=S)Nc1sc2c(c1C#N)CCCCC2 1.11%
CC(=O)N(C1=C(O)c2ccccc2C(=O)C1=O)C1CCCCC1 -2.6%
O=C(NCc1ccco1)c1cccnc1Cl 2.06%
COc1cccc(NC(=O)Nc2cccs2)c1 19.8%
COc1ccc(NC(=O)Nc2cccs2)cc1Cl 3.45%
CC[C@@H]1CCCCc2ccccc2[C@@H](C(=O)C[C@@H](O)CC(C)=O)OC1=O -2.17%
C/C=C(\C)C(=O)Nc1cccc(C2=NOC3(C2)C[C@H](C(N)=O)N(C(=O)c2cc([N+](=O)[O-])cc([N+](=O)[O-])c2)C3)c1 (some centres not stated) 9.79%
CCCCCC(=O)Nc1cccc(C2=NOC3(C2)C[C@H](C(N)=O)N(C(=O)CCCCC)C3)c1 (some centres not stated) 14.4%
C/C=C(/C)C(=O)Nc1cccc(C2=NOC3(C2)C[C@@H](C(N)=O)N(C(=O)CCCCC)C3)c1 (some centres not stated) 4.38%
CCC(=O)Nc1cccc(C2=NOC3(C2)C[C@@H](C(N)=O)N(C(=O)c2cc([N+](=O)[O-])cc([N+](=O)[O-])c2)C3)c1 (some centres not stated) 9.27%
CCC(=O)Nc1cccc(C2=NOC3(C2)C[C@@H](C(N)=O)N(C(=O)COc2ccc(Cl)cc2)C3)c1 (some centres not stated) 1.74%
C=C(C)C(=O)N1CC2(CC(c3cccc(NC(=O)COc4ccc(Cl)cc4)c3)=NO2)C[C@@H]1C(N)=O (some centres not stated) -2.13%
C/C=C(\C)C(=O)Nc1cccc(C2=NOC3(C2)C[C@H](C(N)=O)N(C(=O)C(c2ccccc2)c2ccccc2)C3)c1 (some centres not stated) 17.8%
CCC(=O)Nc1cccc(C2=NOC3(C2)C[C@@H](C(N)=O)N(C(=O)C(c2ccccc2)c2ccccc2)C3)c1 (some centres not stated) 5.6%
